Records with an inconclusive call do not appear. Activity calls are given as the source filed them. Cut-off read from the data, not from the text of the source, unless noted: active = inhibition above about 30%; inactive = the rest.

This is an account of results in PubChem BioAssay.

Experiment [1] in a line: reducers of endogenous Her2 protein level, primary screen, SKBR3 breast tumor cells, AlphaScreen, ATP viability (AID 461;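 active = Her2 level under about 52% in both replicate screens, with viability over 70% of control, limit read from the data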;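 for Her2 level: lower value means less Her2 protein in the cells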;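 for viability: percent of carrier control wells set as 100% viability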). The following applies: 18-24 h, measured here: SKBR3 viability, ATP luminescence, at 10 µM. In general terms: Bead proximity is the source of the signal in Alpha formats.
In experiment [2] the target is Receptor tyrosine-protein kinase erbB-2 (Homo sapiens) (UniProt P04626). The description is as above. The note with it: 18-24 h, at 10 µM, stronger effect = lower value.
Experiment [3] is described as follows: SK-BR-3 cell growth inhibitors, pilot screen, 24 h, human (AID 572;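 active = viability at or below 10% of carrier control in both of two separate runs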;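 note: compound exposure lasted between 18 and 24 h rather than exactly 24 h; 100% = carrier-treated control wells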). The note with it: SK-BR-3 viability, CellTiter-Glo luminescence, at 10 µM, stronger effect = lower value. On the technique in general: In ATP-based viability assays light output follows the ATP content of the culture.
Experiment [4] can be described thus: HUVEC growth inhibition – cell-based, human, primary screen (AID 575;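 active = viability at or below 30% in both replicate assays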;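 note: 100% = median of untreated cell wells with 0.1% DMSO on each plate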). The note with it: HUVEC proliferation, CellTiter-Glo luminescence, 72 h; at 10 µM; stronger effect = lower value.
Experiment [5] can be described thus: growth inhibitors of H69AR lung tumor, primary screen, human, duplicate replicates (AID 580;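 active = viability at or under a set limit in both replicates, limit being median viability minus 3 SD, cut at about 48% in these data, passing the limit was not always enough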;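 note: 100% = mean luminescence of untreated wells and 0% = no signal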). The following applies: H69AR lung tumor cells viability, ATP luminescence, 72 h; at 10 µM; stronger effect = lower value.
A short description of experiment [6]: reversal of MRP1-mediated doxorubicin resistance, pilot screen, H69AR cells, doxorubicin co-treatment (AID 601;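 active = viability loss from added drug above about 55%, and viability with drug at most 40%, in both replicates, limit read from the data, passing the limit was not always enough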). The note with it: CellTiter-Glo, 72 h, at 10 µM; for differential viability (reversal): stronger effect = higher value.
A short description of experiment [7]: 384-well plate pilot, post-Golgi transport modulator project, inhibition of yeast transport mutant growth (AID 636; in the data active = inhibition above about 31%). The following applies: absorbance 615 nm, about 18 h, stronger effect = higher value.
Experiment [8] is described as follows: growth suppression of yeast trafficking mutant, preliminary HTS, modulators of trafficking downstream of Golgi apparatus project, 1536-format plate, OD 615 nm (AID 637). The note with it: yeast transport mutant growth, absorbance 615 nm, 18 h; stronger effect = higher value.
A short description of experiment [9]: OD615 S. cerevisiae growth inhibition, permissive medium, pilot counter-assay, permissive growth control for S. cerevisiae lifespan shortening project (AID 705;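 active = growth inhibition above 25% in both replicates, a cutoff set 3 SD above the mean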). The note with it: OD615, 24 h, at 10 µM, stronger effect = higher value.
Experiment [10] in a line: Restrictive medium S. cerevisiae growth inhibition, OD615, pilot screen of yeast lifespan reduction project, restrictive growth control (AID 706;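 active = growth inhibition above a set limit, 3 SD over mean compound inhibition, in both replicates, cut at about 43% in these data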;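 note: modified DeaD lifespan yeast strain shifted to restrictive glucose medium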). The following applies: OD615, 48 h, at 10 µM, stronger effect = higher value.
Experiment [11] in a line: viability gain of MRP-1-high H69AR cells under doxorubicin, pilot screen, MRP-1 activator project, CellTiter-Glo, duplicate (AID 807;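 active = viability increase at or above a cutoff of the median across tested compounds plus 3 SD, cut at about 8.5% in these data, passing the limit was not always enough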;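 note: compound pretreatment 18-22 h then 72 h combined with doxorubicin; 0% = doxorubicin alone and 100% = vehicle without doxorubicin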). The note with it: H69AR viability with doxorubicin, CellTiter-Glo luminescence; at 10 µM; stronger effect = higher value.
Experiment [12] is described as follows: growth suppression of beta-catenin knockout HCT116, pilot screen, human colon tumor cells (AID 823;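 active = cell viability at or below a set limit in both duplicate runs, the limit being the all-compound median minus 4 SD, cut at about 23% in these data, passing the limit was not always enough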;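 note: 0% = wells killed by 20 µM Hyamine and 100% = untreated DMSO cell wells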). The note with it: CellTiter-Glo, 60 h, at 10 µM, stronger effect = lower value.
Experiment [13] is described as follows: growth suppression of PTEN-deleted HCT116, pilot screen, cell-based, HCT116 clonal line, CellTiter-Glo (AID 824;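 active = viability at or below 27.92% in each of two runs, the all-compound median minus 4 SD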;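 note: 0% = 20 µM Hyamine control and 100% = vehicle cell control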). The note with it: 60 h, at 10 µM, stronger effect = lower value.
A short description of experiment [14]: inhibitors of the yeast RAM network, pilot screen, dse1pr::URA3 reporter, 5-FOA selection (AID 869;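 active = inhibition over a set limit, the all-compound mean plus 3 SD, in both replicate runs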;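 note: 0% = DMSO wells with no growth and 100% = 10 µM 1-NA-PP1 with full growth; RAM network block rescues cells from 5-FOA so hits raise OD615 growth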). The note with it: S. cerevisiae dse1pr::URA3 5-FOA growth, OD615, 2 d; at 10 µM; stronger effect = higher value; strain carries analog-sensitive mutant Cbk1 kinase.
A short description of experiment [15]: RAM signaling pathway blockade in yeast – S. cerevisiae, Pdr1DBD-CYC8 efflux-inhibited sensitized strain, primary screen (AID 1298;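 active = RAM network inhibition above 8.4% in each of two replicates, 3 SD over the compound average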;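 note: 0% = DMSO untreated cells without growth and 100% = 10 µM 1-NA-PP1 full growth; higher means more yeast growth rescued from 5-FOA killing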). The following applies: S. cerevisiae cbk1-as DSE1-URA3 strain, 5-FOA growth OD615, 2 d; at 50 µM; stronger effect = higher value.
Where [16] appears, read: H69AR cells + 2 uM doxorubicin, measured here: viability with 2 uM doxorubicin, stronger effect = lower value.
Where [17] appears, read: H69AR cells, compound alone cytotoxicity.

Receptor tyrosine-protein kinase erbB-2 (Homo sapiens), sequence (P04626 whole entry, looked up): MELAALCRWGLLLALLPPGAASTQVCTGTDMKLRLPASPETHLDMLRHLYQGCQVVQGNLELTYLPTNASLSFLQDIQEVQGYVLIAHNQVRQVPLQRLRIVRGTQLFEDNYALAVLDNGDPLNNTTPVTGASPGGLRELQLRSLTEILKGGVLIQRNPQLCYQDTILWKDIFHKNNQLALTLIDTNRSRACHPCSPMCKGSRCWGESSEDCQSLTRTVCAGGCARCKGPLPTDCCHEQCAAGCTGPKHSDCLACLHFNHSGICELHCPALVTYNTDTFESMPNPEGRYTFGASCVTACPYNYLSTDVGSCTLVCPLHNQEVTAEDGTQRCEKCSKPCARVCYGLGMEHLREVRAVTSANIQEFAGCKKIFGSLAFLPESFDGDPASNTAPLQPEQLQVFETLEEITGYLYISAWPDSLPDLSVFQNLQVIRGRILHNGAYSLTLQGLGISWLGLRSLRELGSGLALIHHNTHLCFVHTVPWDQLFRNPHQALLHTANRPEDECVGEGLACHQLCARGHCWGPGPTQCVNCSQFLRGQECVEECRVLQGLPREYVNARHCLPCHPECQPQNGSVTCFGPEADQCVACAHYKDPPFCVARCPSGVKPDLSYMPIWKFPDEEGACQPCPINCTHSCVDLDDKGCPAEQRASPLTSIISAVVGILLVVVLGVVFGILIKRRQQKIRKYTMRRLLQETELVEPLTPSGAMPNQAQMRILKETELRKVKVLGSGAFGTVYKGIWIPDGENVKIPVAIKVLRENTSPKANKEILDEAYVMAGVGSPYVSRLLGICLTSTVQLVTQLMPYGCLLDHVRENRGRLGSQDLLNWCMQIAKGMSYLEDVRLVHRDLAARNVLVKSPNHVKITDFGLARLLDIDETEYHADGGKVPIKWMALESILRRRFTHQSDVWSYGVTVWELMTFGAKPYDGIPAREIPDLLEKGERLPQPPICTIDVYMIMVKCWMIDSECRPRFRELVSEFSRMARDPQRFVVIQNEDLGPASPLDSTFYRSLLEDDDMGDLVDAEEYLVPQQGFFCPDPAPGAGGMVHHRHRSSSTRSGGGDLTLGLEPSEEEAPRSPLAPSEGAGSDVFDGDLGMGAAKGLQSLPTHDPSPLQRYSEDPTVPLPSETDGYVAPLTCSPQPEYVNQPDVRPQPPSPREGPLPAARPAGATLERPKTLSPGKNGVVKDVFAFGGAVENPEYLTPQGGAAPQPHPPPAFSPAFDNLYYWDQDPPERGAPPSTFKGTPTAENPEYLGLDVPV

As usually defined, the viability is a read-out of living cells in per cent, often relative to untreated cells. By inhibition is commonly meant the change of the read-out against control, counted positive when it falls. Take `CCOC(=O)c1sc2nc(NC(=O)COc3ccccc3)sc2c1C`: the viability in experiment [1] is 78.5%; in [3], 78.5% (inactive); in experiment [4] it was 74.1% (inactive); in experiment [5], 69.4% (inactive); in [6] (setting [16]) it was 79.5%; in [6] (setting [17]), 69.4%. The viability is 109% (inactive) in [12] and 98.4% (inactive) in [13]. Moreover, the Her2 level in experiment [2] was 123% (inactive). In addition, the differential viability (reversal) in [6] (H69AR cells + 2 uM doxorubicin) is -10% (inactive). Also, the results for the inhibition in [7], in experiment [8] and in experiment [14] were 3.72% (inactive), -0.33% (inactive) and 2.67% (inactive), respectively. Also, the growth inhibition is -2.58% (inactive) in [9] and -19.8% (inactive) in [10]. In addition, the viability increase in experiment [11] was 1.51% (inactive). Besides, in experiment [15], the RAM network inhibition is 0.88% (inactive).
In the case of `COC(=O)Cc1cc(=O)[nH]c(Nc2nc3ccccc3o2)n1`, the viability is 104% in experiment [1]; 104% (inactive) in [3]; 74.6% (inactive) in experiment [4]; 78.3% (inactive) in experiment [5]; 69.8% in experiment [6] (setting [16]); 78.3% in experiment [6] (setting [17]). Besides, the viability in [12] is 102% (inactive); in experiment [13], 97.9% (inactive). In addition, the Her2 level in experiment [2] was 99.5% (inactive). Moreover, in experiment [6] (H69AR cells + 2 uM doxorubicin), the differential viability (reversal) was 8.41% (inactive). For the same molecule, the inhibition was -1.03% (inactive) in experiment [7], -3.33% (inactive) in experiment [8] and 1.03% (inactive) in experiment [14]. The growth inhibition in experiment [9] is 3.62% (inactive); in [10], 1.2% (inactive). The viability increase in experiment [11] is -2.4% (inactive). The RAM network inhibition in [15] was 5.31% (inactive).
With `Cc1c(NC(=O)c2ccc(CN3CCc4ccccc4C3)cc2)c(=O)n(-c2ccccc2)n1C`, the viability was 95% in experiment [1]; 95% (inactive) in experiment [3]; 94.3% (inactive) in experiment [4]; 98.8% (inactive) in [5]; 94.3% in [6] (setting [16]); 98.8% in experiment [6] (setting [17]). The results for the viability in [12] and in experiment [13] were 79.6% (inactive) and 84.4% (inactive), respectively. Further, the Her2 level in experiment [2] is 109% (inactive). The differential viability (reversal) in experiment [6] (H69AR cells + 2 uM doxorubicin) was 4.51% (inactive). In addition, the figures for the inhibition in experiment [7], in experiment [8] and in experiment [14] were -5.64% (inactive), -4.83% (inactive) and 0.845% (inactive), respectively. Besides, the figures for the growth inhibition in [9] and in [10] were -4.14% (inactive) and -6.79% (inactive), respectively. In addition, in experiment [11], the viability increase is 0.51% (inactive). The RAM network inhibition in experiment [15] is 5.97% (inactive).
In the case of `Cc1ccc(C)c(S(=O)(=O)n2cnc3ccccc32)c1`, the viability was 96.5% in experiment [1]; 96.5% (inactive) in experiment [3]; 109% (inactive) in experiment [4]; 99% (inactive) in experiment [5]; 91.1% in experiment [6] (setting [16]); 99% in experiment [6] (setting [17]). The values for the viability in experiment [12] and in experiment [13] were 95.2% (inactive) and 97.6% (inactive), respectively. Also, the Her2 level in experiment [2] is 87.5% (inactive). Moreover, the differential viability (reversal) in [6] (H69AR cells + 2 uM doxorubicin) was 7.94% (inactive). The figures for the inhibition in [7], in experiment [8] and in [14] were -0.13% (inactive), 30.2% (active) and 2.08% (inactive), respectively. Also, the growth inhibition is -18% (inactive) in experiment [9] and -20.2% (inactive) in experiment [10]. Further, in [11], the viability increase was 0.98% (inactive). In addition, the RAM network inhibition in experiment [15] is 2.15% (inactive).
Take `Cc1ccc(-c2nc3cc(NC(=O)C(C)C)ccc3o2)cc1`: the viability in experiment [1] was 87%; in experiment [3] it was 87% (inactive); in experiment [4] it was 73.5% (inactive); in [5] it was 82.4% (inactive); in experiment [6] (setting [16]), 83.6%; in [6] (setting [17]), 82.4%. The figures for the viability in [12] and in [13] were 82.6% (inactive) and 73.5% (inactive), respectively. The Her2 level in experiment [2] is 112% (inactive). Moreover, the differential viability (reversal) in experiment [6] (H69AR cells + 2 uM doxorubicin) was -1.22% (inactive). In addition, the values for the inhibition in [7], in experiment [8] and in experiment [14] were -1.92% (inactive), -10.3% (inactive) and 3.04% (inactive), respectively. The growth inhibition in [9] was -11.2% (inactive); in [10], -21.9% (inactive). Further, the viability increase in experiment [11] was -5.7% (inactive). In addition, in experiment [15], the RAM network inhibition was 5.12% (inactive).
As for `CCN(CC)C(=O)Cn1ncc2c1-c1ccccc1OC2`, the viability in [1] is 84.5%; in experiment [3] it was 84.5% (inactive); in experiment [4], 98.3% (inactive); in [5], 100% (inactive); in [6] (setting [16]), 84.7%; in experiment [6] (setting [17]) it was 100%. Besides, the viability was 105% (inactive) in experiment [12] and 100% (inactive) in experiment [13]. Also, in experiment [2], the Her2 level is 112% (inactive). The differential viability (reversal) in [6] (H69AR cells + 2 uM doxorubicin) is 15.7% (inactive). For the same molecule, the figures for the inhibition in experiment [7], in [8] and in experiment [14] were -0.64% (inactive), 1.33% (inactive) and 2.26% (inactive), respectively. The figures for the growth inhibition in [9] and in [10] were -13.3% (inactive) and -11.6% (inactive), respectively. Also, the viability increase in [11] was 0.84% (inactive). The RAM network inhibition in [15] was -2.31% (inactive).
As to `COc1ccc(S(=O)(=O)N2Cc3ccccc3CC2C(=O)Nc2ccc(O)cc2)cc1OC` (stereo not drawn), the viability in [1] was 91%; in [3], 91% (inactive); in experiment [4], 76.3% (inactive); in experiment [5] it was 77.4% (inactive); in [6] (setting [16]), 76.2%; in experiment [6] (setting [17]) it was 77.4%. The figures for the viability in experiment [12] and in experiment [13] were 96.6% (inactive) and 87.5% (inactive), respectively. For the same molecule, the Her2 level in [2] was 106% (inactive). Further, the differential viability (reversal) in experiment [6] (H69AR cells + 2 uM doxorubicin) was 1.23% (inactive). Also, the values for the inhibition in experiment [7], in experiment [8] and in [14] were -4.27% (inactive), -0.83% (inactive) and 1.39% (inactive), respectively. Moreover, the growth inhibition was -18.6% (inactive) in [9] and -18.4% (inactive) in experiment [10]. Further, the viability increase in experiment [11] was -4.42% (inactive). The RAM network inhibition in [15] is 11.6% (inactive).
Consider `CCOCCCNC(=O)Cn1cc2c(n1)CCCCC2`, for which the viability is 114% in [1]; 114% (inactive) in [3]; 109% (inactive) in experiment [4]; 103% (inactive) in experiment [5]; 96.8% in [6] (setting [16]); 103% in experiment [6] (setting [17]). Moreover, the viability in [12] is 100% (inactive); in experiment [13], 99.9% (inactive). In addition, the Her2 level in experiment [2] is 104% (inactive). In addition, the differential viability (reversal) in experiment [6] (H69AR cells + 2 uM doxorubicin) was 6.04% (inactive). Also, the inhibition in [7] was 1.03% (inactive); in experiment [8], 2.67% (inactive); in experiment [14], 2.07% (inactive). For the same molecule, the growth inhibition in [9] was -3.18% (inactive); in [10] it was -3.17% (inactive). In [11], the viability increase is -0.62% (inactive). Besides, in experiment [15], the RAM network inhibition is 3.72% (inactive).
On to `CCOC(=O)Cn1c(CCC(=O)O)ccc1-c1ccc(F)cc1`, for which the viability is 99% in experiment [1]; 99% (inactive) in experiment [3]; 106% (inactive) in [4]; 84.3% (inactive) in experiment [5]; 92.6% in experiment [6] (setting [16]); 84.3% in [6] (setting [17]). Also, the viability in experiment [12] was 102% (inactive); in [13] it was 101% (inactive). For the same molecule, the Her2 level in [2] is 101% (inactive). Moreover, the differential viability (reversal) in [6] (H69AR cells + 2 uM doxorubicin) is -8.34% (inactive). For the same molecule, the inhibition was -5.6% (inactive) in [7], 3.33% (inactive) in [8] and 0.72% (inactive) in [14]. Also, the growth inhibition in [9] was -9.79% (inactive); in experiment [10], -2.42% (inactive). Moreover, the viability increase in experiment [11] was -2.3% (inactive). For the same molecule, the RAM network inhibition in experiment [15] was 2.74% (inactive).
